# Most compounds without a hit are left out; they make up all but 6% or so of the library.
# D1 agonist: Allosteric Agonists of the Human D1 Dopamine Receptor: qHTS; D(1A) dopamine receptor (Homo sapiens), P21728; HEK293 T-REx D1 cells, calcium flux, agonist mode; activation, % at 2 µM; 1% of 360,000 active; AID 504660, 2011; in the data active = activation above about 30%; note: 0% is about no effect
# Target sequence (P21728 whole entry, looked up): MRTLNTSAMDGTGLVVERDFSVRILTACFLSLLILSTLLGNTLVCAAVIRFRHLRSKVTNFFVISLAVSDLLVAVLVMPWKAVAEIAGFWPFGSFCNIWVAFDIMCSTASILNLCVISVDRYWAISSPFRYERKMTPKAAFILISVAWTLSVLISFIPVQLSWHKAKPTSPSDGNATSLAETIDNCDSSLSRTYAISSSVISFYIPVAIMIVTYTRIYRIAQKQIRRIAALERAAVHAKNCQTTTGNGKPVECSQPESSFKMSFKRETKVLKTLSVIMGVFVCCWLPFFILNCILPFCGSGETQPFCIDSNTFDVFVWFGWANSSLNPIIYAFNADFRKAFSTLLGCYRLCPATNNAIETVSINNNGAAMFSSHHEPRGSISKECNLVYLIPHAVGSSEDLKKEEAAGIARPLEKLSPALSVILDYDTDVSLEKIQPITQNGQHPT
#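 Inducible HEK293 T-REx D1 cells, force-coupled to calcium signalling, were plated at 4000 cells/well with tetracycline and held overnight at 30 C. After no-wash calcium dye loading, compound-evoked calcium rise over 180 s flagged agonists.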
# D3 antag: qHTS of D3 Dopamine Receptor Antagonist: qHTS; 2.5% of 360,000 active; D3R cells, DiscoveRx beta-arrestin luminescence, antagonist mode; stronger effect = lower value; D(3) dopamine receptor (Homo sapiens), P35462; max response, negative = inhibition, %; in the data active = max response below about -50%; note: % is set by controls: 0 for no effect and ±100 for the full control effect
#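 Cells plated overnight at 1500 cells/well, then exposed to library compounds with dopamine controls for 90 minutes at 37 degrees C. DiscoveRx reagent added for 30–60 minutes at room temperature; luminescence read, quantitative HTS format.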
# D1 antag: Antagonist of Human D 1 Dopamine Receptor: qHTS; HEK293 TREx D1 cells, calcium flux, dopamine EC80; stronger effect = lower value; activity change, negative = inhibition, % at 10 µM; 3.2% of 360,000 active; AID 504652, 2011; in the data active = activity change below about -30%; note: % is set by controls: 0 for no effect and ±100 for the full control effect
#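 HEK293 T-REx cells expressing inducible, force-coupled D1 receptor; no-wash Ca dye, 30–90 min RT. Cmpd → 180 s read at 1 Hz → EC80 DA → 180 s read.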
# D1 potentiator: Potentiators of Human D1 Dopamine Receptor: qHTS. D(1A) dopamine receptor (Homo sapiens), P21728. potentiation, % at 10 µM. 0.036% of 360,000 active. HEK293 TREx D1 cells, calcium flux, dopamine EC20 potentiation; in the data active = potentiation above about 30%; note: 0% is about no effect
# D3 ag: qHTS of D3 Dopamine Receptor Agonist: qHTS. D(3) dopamine receptor (Homo sapiens), P35462. D3R DiscoveRx beta-arrestin cells, luminescence, 90 min. max activation, %. 0.58% of 410,000 active; in the data active = max activation above about 30%; note: 0% is about no effect
#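 Cells at 1500/well, incubated overnight, then treated with pinned compounds (dopamine as control) for 90 min at 37 degrees C. DiscoveRx reagent added for 30 - 60 minutes at room temperature; luminescence read.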
# The depositor's hits bear a star; ? = inconclusive; . = not tested or not shown.
SMILES,D1 agonist,D3 antag,D1 antag,D1 potentiator,D3 ag
COc1ccc(C(=O)NCCS(=O)(=O)NC2CCCC2)cc1,2,-11,4,2,-18
O=C(O)CCN(Cc1ccccc1)S(=O)(=O)c1ccc(Cl)cc1F,2,?,-38*,-2,-14
CCc1ccc(N2C(=O)C(Cl)=C(Nc3ccc(C(=O)N4CCCC4)cc3)C2=O)cc1,3,-57*,-16,-5,-14
Cn1c(SCC(=O)Nc2ccccc2)nnc1C(F)(F)F,2,0,-30,0,0
CC(C)(C#CC(O)(c1ccccc1)c1ccccc1)N1CCCC1,7,-11,-71*,-4,3
Cc1cc(C(=O)OCC(=O)Nc2cccc(S(=O)(=O)N(C)C)c2)c2ccccc2n1,10,55,-9,1,3
Cc1ccc(-c2csc(=Nc3ccc(F)cc3)n2Cc2ccc3c(c2)OCO3)cc1C,0,.,-10,-2,-1
CCCC(=O)OCCNc1cc(Sc2nc3ccccc3[nH]2)c2nonc2c1[N+](=O)[O-],0,-83*,-49*,-10,-16
COc1ccc(-c2nnc(-c3cc4ccccc4oc3=O)o2)cc1,1,-7,-5,-1,5
CC(C)(C)c1ccc(/C=C(\c2nc3ccccc3[nH]2)S(=O)(=O)c2ccccc2)cc1,.,-66*,.,.,-10
Cc1ccc(N2CC(NC(=O)c3ccc(S(=O)(=O)N(C)C)cc3)CC2=O)cc1C (centres undefined),-2,.,.,1,0
Cc1ccc(Cl)cc1NC(=O)Cn1cc2c(n1)CCCCC2,1,.,17,1,-9
O=C(/C=C/c1ccc([N+](=O)[O-])cc1)c1ccccc(=O)c1O,.,-107*,.,.,-22
Cc1[nH]c2ccccc2c1/C=N/NC(=O)c1cc(-c2ccncc2)nc2ccccc12,1,-8,-43*,-17,8
CCOc1nc(C)cc(C)c1S(=O)(=O)c1cccc(Cl)c1,30*,16,-49*,-4,-5
COc1ccc(Br)cc1CNC(=O)c1cnc2sc(N3CCC(C)CC3)nn2c1=O,1,.,-19,1,-17
C[C@@H]1C=C(C(=O)N2CCN(Cc3ccc4c(c3)OCO4)CC2)O[C@H](OCCCCO)C1,0,19,-38*,-4,16
Oc1ccc(CN2CCCc3ccccc32)c2cccnc12,2,-22,-5,-9,8
COc1ccc(NC(=O)c2cc([N+](=O)[O-])ccc2O)cc1,26,15,-31*,-2,2
COc1cccc(CN2CCC(N(CCc3ccccc3)Cc3ccccc3)CC2)c1OC,1,-85*,-6,-1,-11
O=C(CSc1cccc[n+]1[O-])NCC1CCCCC1,0,14,-69*,1,3
CCC(=O)OCCNc1cc(Sc2nccn2C)c2nonc2c1[N+](=O)[O-],-1,-101*,-8,-4,-17
O=C(CN1CCN(c2ccccc2F)CC1)c1c[nH]c2ccc(F)cc12,5,-10,.,-5,-4
Cc1oc2ccc(O)c(CN3CCOCC3)c2c1C(=O)Nc1ccc(C(C)C)cc1,-1,.,1,1,-1
Cn1cnnc1SCc1ccc(C(=O)N/N=C(\CCC(=O)O)c2ccc(C(C)(C)C)cc2)cc1,-2,-54*,-8,-6,2
SMILES,D1 agonist,D3 antag,D1 antag,D1 potentiator,D3 ag
O=C1CCCN2N=C(SCC(=O)Nc3ccc(Cl)cc3)SC2=N1,10,3,-9,-5,-8
CCc1ccccc1N(CC)C(=O)Cn1nc(Cc2ccncc2)c2ccccc2c1=O,-2,.,10,1,-6
Brc1ccc(CN2CCN(c3ccccc3)CC2)o1,1,-20,-17,-3,4
Cc1ccc(SCC(=O)OCC(=O)N(C)CC(=O)Nc2ccc(F)cc2)cc1C,53*,28,62,8,-2
COc1ccc(-c2nnn(CC(=O)N(c3cccc(O)c3)C(C)C(=O)NC3CCCC3)n2)cc1OC (centres undefined),1,28,-32*,-8,9
COc1cccc(CNC(=O)c2cccc(-n3c(C)nc4cccnc43)c2)c1OC,3,.,-12,0,0
CN(C)S(=O)(=O)c1ccc(Cl)c(NC(=O)CN2CCN(Cc3ccc4c(c3)OCO4)CC2)c1,10,14,-58*,0,-14
CCN(CC)C(=O)c1sc2c(c1C)c(=O)n(CCc1ccccc1)c(=O)n2Cc1ccc(C)cc1,6,.,9,-3,8
COc1ccc(OC)c(CNC(=O)c2ccc(NC(=O)c3nsc4ccccc34)cc2)c1,0,.,-2,0,7
O=c1[nH]c2ccc(NCc3ccc(-c4cccc(Cl)c4)o3)cc2[nH]1,37*,.,-22,-1,3
CCOC(=O)C1=CN(Cc2cccc(F)c2)S(=O)(=O)N(C)C1c1ccccc1 (centres undefined),.,?,.,.,-20
Clc1ccc(CSc2nnc(-c3ccncc3)s2)cc1,2,-3,-23,3,-2
CCc1nc2c(OCCn3cccc3)cccn2c1N(C=O)Cc1ccccc1,.,-13,.,.,45*
CSCCCNC(=S)N1CCN(c2ccc(C(C)=O)cc2)CC1,3,3,-33*,-6,1
CN1CCN(CCOCCOc2c(Cl)cc(Cl)cc2Cl)CC1,.,?,.,.,-45
Clc1ccc(-c2nnc(Sc3nc4ccccc4o3)c3ccccc23)cc1,0,?,-4,-5,-22
CC(C)Oc1ccc(/C=C/C(=O)NCC2COc3ccccc3O2)cc1 (centres undefined),7,3,-91*,-1,-11
COc1ccc(/C=C/C(=O)NCC(=O)N/N=C/c2cc(Br)ccc2OC)cc1,1,-58*,15,5,-40
Cc1c(NC(=O)OCCNC(=O)COc2ccc(Cl)cc2Cl)sc(=S)n1C,15,9,-43*,-9,2
COc1ccc(C(=O)NC2CC2)cc1OC1CCN(Cc2ccc(F)cc2)CC1,1,?,-40*,-20,-18
COc1ccc(S(=O)(=O)NCc2ccc3c(c2)OCO3)cc1OC,0,9,-55*,-8,2
c1ccc(CCNc2ccnc3cc4ccccc4cc23)cc1,34*,-12,-82*,-17,-6
CCOC(=O)c1ccc(NS(=O)(=O)c2cc(-c3onc(C)c3C)ccc2C)cc1,0,.,6,-1,9
